An excerpt weighted towards active compounds, which were near 1.2% of everything screened.
NPR2 activator = human GC-B receptor activators, primary screen, HEK293 GC-B cells, cGMP TR-FRET, EC30 CNP; Atrial natriuretic peptide receptor 2 (Homo sapiens), P20594; activation, % at 10 µM; 0% at EC30 CNP, 100% saturating CNP; 370,000 tested, 0.11% active;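 active = activation at 10 µM reaching about 35% in either raw or pattern-adjusted values, limit read from the data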
MsrA inhibitor = bovine MsrA enzyme inhibitors, primary screen, biochemical, absorbance, HTS; Methionine sulfoxide reductase A (Bos taurus); purified bovine MsrA, absorbance read-out; inhibition, % at 15.5 µM; 360,000 tested, 0.75% active; in the data active = inhibition above about 4.5%
GC-A act = GC-A stimulated cGMP production enhancers – HEK293 GC-A cells, cGMP TR-FRET, EC30 ANP, primary screen | Atrial natriuretic peptide receptor 1 (Homo sapiens), P16066 | 0% at EC30 ANP, 100% saturating ANP | activation, % at 10 µM | 370,000 tested, 0.14% active; in the data active = activation above about 40%
bovine MsrA act = bovine MsrA enzyme activators, primary screen, biochemical, absorbance, HTS | Methionine sulfoxide reductase A (Bos taurus) | purified bovine MsrA, absorbance read-out | activation, % at 10.6 µM | 360,000 tested, 0.3% active; in the data active = activation above about 7.5%
MsrA activ conf = bovine MsrA activators, retest, confirmation, biochemical, absorbance, HTS; purified bovine MsrA, absorbance read-out; 1,000 tested, 12% active; shares compounds with bovine MsrA act; activation, % at 10.6 µM; in the data active = activation above about 4%;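 note: enzyme coupled to thioredoxin and thioredoxin reductase with NADPH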
Each line names hits and unclear results; the compound was inactive in the other large screens (follow-up assays come after a bar, where shown).

O=C(NCCCN1CCN(CCCNC(=O)c2ccc3c(c2)OCO3)CC1)c1ccc2c(c1)OCO2	none
OCCNc1nc(SCc2ccccc2)nc2sc3c(c12)CCC3	bovine MsrA act 14 | MsrA activ conf inactive
C#CCN1C=C(C(=O)OCC)C(C)NS1(=O)=O (configuration not stated)	none
CC(=O)OCCn1c2nc(=O)[nH]c(=O)c-2nc2cc(C)c(C)cc21	bovine MsrA act 13 | MsrA activ conf 16
COc1ccc2ccccc2c1C=NNC(=O)CN1CCN(Cc2ccccc2)CC1	none (no result: MsrA inhibitor, bovine MsrA act)
COCCN(CCOC)Cc1cc(=O)oc2cc(C)ccc12	bovine MsrA act 12 | MsrA activ conf inactive
COc1ccc(C(=O)C2(C(=O)NCc3ccccc3)CC(c3ccccn3)=NO2)cc1 (configuration not stated)	none (no result: MsrA inhibitor, bovine MsrA act)
CCOC(=O)Cn1cc(-c2ccccc2)nn1	bovine MsrA act 8.3 | MsrA activ conf inactive
C=CCc1cc(/C=C2/NC(=S)NC2=O)cc(OC)c1O	none
COc1ccc(/C=N/Nc2nnc(C)n2N)cc1OC(C)=O	bovine MsrA act 12 | MsrA activ conf inactive
CN(C)CCNC(=O)c1coc(=O)c(Br)c1	none
CCCc1cc(=O)oc2c(CN3CCN(C)CC3)c(O)c(Cl)cc12	bovine MsrA act 13 | MsrA activ conf inactive
CCOP(=O)(OCC)c1ccc2c(c1)C(=O)c1ccccc1-2	none (no result: MsrA inhibitor, bovine MsrA act)
O=C(O)CSc1nnc(Cn2cnc3ccccc32)n1CCc1ccccc1	bovine MsrA act 8.8 | MsrA activ conf inactive
c1ccc(-c2cc3c(N4CCOCC4)ncnc3s2)cc1	bovine MsrA act 8.0 | MsrA activ conf inactive
O=C1c2ccccc2-c2cccnc21	none
O=C(Nc1ccc(NC(=S)NC(=O)c2ccco2)cc1)c1ccccc1	none
CC1(C(=O)Nc2ccccc2)CCN1C(=O)Cc1ccc(-c2ccccc2)cc1 (configuration not stated)	bovine MsrA act 14 | MsrA activ conf 5.2
C=C(C)C1Cc2c(C)nn(-c3cccc4ccccc34)c2C1 (configuration not stated)	bovine MsrA act 8.0 | MsrA activ conf inactive
CC(C)c1ccc(/C=N/NC(=O)c2ccccc2Cl)cc1	bovine MsrA act 13 | MsrA activ conf inactive
CC(C)N(C#N)c1nc(N2CCOCC2)nc(N2CCOCC2)n1	bovine MsrA act 17 | MsrA activ conf inactive
C=CCNc1oc(-c2ccc(Cl)cc2)nc1C#N	none
CCOC(=O)/C(C#N)=C/c1cn(CCC(=O)O)nc1-c1ccccc1	none
Cc1cc(Cl)cc2sc(=S)[nH]c12	bovine MsrA act 8.2 | MsrA activ conf inactive
CCOC(=O)c1cc2c(=O)n3ccccc3nc2n(CCCOC)c1=NC(=O)C(C)(C)C	none
Cc1ccc(-c2nc3ccccc3n2C)o1	none
Cc1ccc(S(=O)(=O)Nc2cccc(-c3ccc4nnc(C)n4n3)c2)s1	bovine MsrA act 20 | MsrA activ conf inactive
COc1ccc(Cl)cc1NC(=O)NCC1CCN(Cc2cc(C)ccc2C)CC1	none
Nc1nc2ccccc2n1/N=C/c1cccnc1	none
CN(CCc1cnn(C)c1)Cc1nc(Cc2ccccc2)no1	bovine MsrA act 10 | MsrA activ conf inactive
O=C(CN1CCOCC1)Nc1cccc(Br)c1	none
O=C(N/N=C/c1cccc([N+](=O)[O-])c1)c1ccc2nc[nH]c2c1	none
CC1CCC2(CC1)CCC2NCc1ccc(Cl)c(Cl)c1 (configuration not stated)	none (no result: MsrA inhibitor, bovine MsrA act)
C[C@H]1C(=O)N2[C@@H](C[C@]3(c4c[nH]c5ccccc45)c4ccccc4N(S(=O)(=O)c4ccccc4)[C@H]23)C(=O)N1C	none (no result: MsrA inhibitor, bovine MsrA act)
O=C(NCCO)c1cccc(Nc2nc(-c3ccccc3)c3cc(Cl)ccc3n2)c1	bovine MsrA act 17 | MsrA activ conf inactive
CC(NC(=O)Cn1cccc1C(=O)c1ccccc1)c1ccccc1 (configuration not stated)	bovine MsrA act 12 | MsrA activ conf inactive
COc1ccc2c(c1)C1(Nc3ccccc3-c3nc4ccccc4n31)C(=O)N2 (configuration not stated)	bovine MsrA act 8.7 | MsrA activ conf inactive
O=C1C2C(CC3c4ccccc4CCN32)CN1c1ccccc1 (configuration not stated)	none (no result: MsrA inhibitor, bovine MsrA act)
COc1cccc(/C=C2\CC3(OC(=O)C4CCCC4)CCCN2C3)c1 (configuration not stated)	none (no result: MsrA inhibitor, bovine MsrA act)
Cc1ccc(S(=O)(=O)N2CCCN(S(=O)(=O)c3ccc(C)cc3)CC2)cc1	none
